About 770 (37%) of roughly 2,100 compounds were called active.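 The calls were made as follows: active = by-eye trace score of 1 for enhancers or -1 for inhibitors, so actives lie on both sides (some results past the limit were not filed as active); inactive = score 0, or 3 fluorescent, or 4 baseline rise.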 The list shows a part of the results.

The results in this text go back to PubChem BioAssay AID623911 (Vanderbilt High Throughput Screening Facility, 2012).

Chain of G protein-activated inward rectifier potassium channel 2 (Homo sapiens) + G protein-activated inward rectifier potassium channel 1 (Homo sapiens) (P48051 whole entry, looked up): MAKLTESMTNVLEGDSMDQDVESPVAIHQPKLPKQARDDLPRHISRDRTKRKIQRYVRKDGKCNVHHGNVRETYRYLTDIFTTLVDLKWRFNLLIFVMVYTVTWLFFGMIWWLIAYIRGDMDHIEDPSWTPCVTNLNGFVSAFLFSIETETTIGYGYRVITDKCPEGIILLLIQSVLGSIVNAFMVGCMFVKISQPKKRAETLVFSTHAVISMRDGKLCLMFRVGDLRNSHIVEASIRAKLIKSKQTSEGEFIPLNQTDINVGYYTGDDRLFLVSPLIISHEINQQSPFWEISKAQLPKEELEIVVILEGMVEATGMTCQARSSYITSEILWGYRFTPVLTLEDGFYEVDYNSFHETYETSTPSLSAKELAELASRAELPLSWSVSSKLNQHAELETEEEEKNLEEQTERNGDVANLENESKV
Chain of G protein-activated inward rectifier potassium channel 2 (Homo sapiens) + G protein-activated inward rectifier potassium channel 1 (Homo sapiens) (P48549 whole entry, looked up): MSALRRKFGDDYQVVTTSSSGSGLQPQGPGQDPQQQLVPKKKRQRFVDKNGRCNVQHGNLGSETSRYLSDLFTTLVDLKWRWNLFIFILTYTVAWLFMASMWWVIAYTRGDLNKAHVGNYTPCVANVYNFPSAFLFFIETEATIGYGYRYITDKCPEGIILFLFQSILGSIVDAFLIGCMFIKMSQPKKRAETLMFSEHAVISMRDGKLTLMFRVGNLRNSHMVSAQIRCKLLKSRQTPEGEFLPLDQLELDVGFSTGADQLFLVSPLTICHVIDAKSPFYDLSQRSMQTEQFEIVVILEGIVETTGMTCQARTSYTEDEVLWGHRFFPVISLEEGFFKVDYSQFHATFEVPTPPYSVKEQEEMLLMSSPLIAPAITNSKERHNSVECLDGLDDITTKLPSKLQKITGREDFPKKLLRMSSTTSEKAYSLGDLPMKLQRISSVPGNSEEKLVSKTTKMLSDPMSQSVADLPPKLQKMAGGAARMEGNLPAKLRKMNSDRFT

This experiment concerns the target G protein-activated inward rectifier potassium channel 2 (Homo sapiens) + G protein-activated inward rectifier potassium channel 1 (Homo sapiens) (UniProt P48051+P48549). In words: GIRK1/2 thallium flux modulators, retest, confirmation, cell-based, HEK293 rmGlu8/hGIRK1/2, FluoZin-2 (AID 623911). The following applies: HEK293 rmGlu8/hGIRK1/2, thallium flux FluoZin-2; actives lie on both sides; glutamate co-added at its EC20 level.
As for `CCOC(=O)c1c(NC(=S)Nc2ccccc2)sc2c1CCCCC2`, the manual score was 0 (inactive).
Consider `O=C(Nc1ccccc1N1CCCCC1)c1ccccc1F`, for which the manual score is 0 (inactive).
Regarding `CCOC(=O)c1cccc(-n2c(C)cc(C=O)c2C)c1`, the manual score is 0 (inactive).
To `c1ccc(Cc2nnc(-c3ccccc3)o2)cc1` belongs 0 (inactive); to `C/C(CC(=O)NCC(C)C)=N\NC(=O)COc1cc(C)c(Br)cc1Br`, 1 (active).
As for `COc1cc(C(=O)NC2CC3CCCC(C2)N3CC(=O)Nc2ccccc2)cc(OC)c1OC` (stereo unspecified), the figure is -1 (active); as for `Cn1cc(S(=O)(=O)Nc2ccc(F)cc2F)c(=O)n(C)c1=O`, 0 (inactive).
To `CC(C)CC(=O)Nc1ccccc1-c1nnn(CC(=O)N2CCc3ccccc3C2)n1` belongs 0 (inactive); to `COc1ccc(S(=O)(=O)NCCCCCC(=O)NCCCN2CCOCC2)cc1`, 0 (inactive); to `N=C1/C(=C/c2cccs2)C(=O)N=C2SN=C(SCc3ccccc3)N12`, 1 (active).
On to `Cc1ccc2c(c1)NC(=O)CC(c1ccccc1)=N2`, for which the manual score is 0 (inactive).
Regarding `CC(C)c1ccccc1NC(=O)COC(=O)/C=C/c1cccc([N+](=O)[O-])c1`, the manual score is 0 (inactive).
As to `CC(=O)c1c(N2CCCC2)[nH]c(-c2ccccc2)nc1=S`, the manual score was 1 (active).
Consider `CCCc1cc(-c2n[nH]c(=S)n2C(C)c2ccccc2)cs1` (stereo unspecified), for which the manual score was 0 (inactive).
As for `CCOC(=O)c1ccccc1NC(=O)CSc1nnc(COc2ccccc2C)n1C`, the figure is -1 (active); as for `CCOC(=O)C1=C(O)C(=O)N(c2ccc(S(N)(=O)=O)cc2)C1c1ccccc1` (stereo unspecified), 0 (inactive); as for `C=CCCCCCCCCc1nc(=S)[nH][nH]1`, 1 (active).
As for `Cc1ccccc1Cn1cc(NC(=O)c2nc3ncccn3n2)cn1`, the figure is 0 (inactive); as for `Cc1ccc(NC(=O)Cc2ccccc2Cl)cc1S(=O)(=O)N(C)C`, 1 (active); as for `O=C(NC(=S)N1CCc2ccccc21)c1ccccc1Br`, 1 (active).
As for `NC1=NC2(CCCCC2)n2c(nc3ccccc32)N1`, the figure is 0 (inactive).
Consider `O=C(CN1CCOCC1)Nc1ccc(C2CCCCC2)cc1`, for which the manual score was 1 (active).
As for `CC1CCCC(NC(=S)NC(=O)c2ccccc2Br)C1C` (stereo unspecified), the figure is 0 (inactive); as for `CCC1(C)Cc2c(sc3[nH]c(=S)n(Cc4ccccc4)c(=O)c23)CO1` (stereo unspecified), 1 (active).
Turning to `CCC(=O)c1ccc(N2CCN(C(=O)c3cc([N+](=O)[O-])ccc3N3CCN(C)CC3)CC2)c(F)c1`, the manual score was 0 (inactive).
As for `CCSc1nnc(NC(=O)c2nn(C(C)C)c(=O)c3ccccc23)s1`, the figure is 0 (inactive).
`CC(C)(C)C1CCC2(CC1)Nc1cccc3cccc(c13)N2`: the manual score was 0 (inactive).
To `CCCCn1c(CN(Cc2ccccc2)Cc2ccccc2)nc2c1c(=O)n(C)c(=O)n2C` belongs -1 (active); to `O=C(Nc1nc(=O)c2ccccc2s1)c1ccccc1`, 1 (active).
As for `CC(C)(C)C(=O)NC(=S)NNC(=O)c1sc2ccccc2c1Cl`, the figure is 1 (active).
With `CCCCn1c(SCC(=O)NCc2ccco2)nc2ccccc2c1=O`, the manual score was 0.5 (inactive).
As to `Cc1ccccc1-c1nc(CS(=O)(=O)CC(=O)NCCCN2CCCC2)c(C)o1`, the manual score is -1 (active).
To `S=C(NN=C1C2CC3CC(C2)CC1C3)Nc1ccccc1` belongs 0 (inactive); to `O=C(CCn1c(=O)oc2ccccc21)N1CCN(c2ccccc2Cl)CC1`, -1 (active); to `COc1ccc(CNC(=O)C(C#N)c2nc3ccccc3nc2N2CCCC2)cc1` (stereo unspecified), 3 (inactive).
Take `CCOc1ccc(OCCSc2nc3ccccc3[nH]2)cc1`: the manual score was 1 (active).
Consider `Cc1ccc(OCC(O)Cn2c(=N)n(Cc3ccccc3)c3ccccc32)cc1` (stereo unspecified), for which the manual score is -1 (active).
To `Oc1cccc(Nc2nc(NCC3CCCO3)c3ccccc3n2)c1` (stereo unspecified) belongs -1 (active); to `O=C1CC(c2ccco2)Sc2nc3ccccc3n21` (stereo unspecified), 0 (inactive); to `CC(C)c1ccc2occ(-c3nn[nH]n3)c(=O)c2c1`, 0 (inactive).
As for `CCCCn1c(NC(=O)c2ccccc2Cl)c(C#N)c2nc3ccccc3nc21`, the figure is -0.5 (inactive).
As for `COc1ccccc1NC(=O)COc1ccc(Br)cc1CO`, the figure is 0 (inactive); as for `Oc1ccc2ccc3cccc[n+]3c2c1`, 3 (inactive).
`Cc1ccc(CC(=O)N2CCN(c3cccc(C(F)(F)F)c3)CC2)cc1`: the manual score was 1 (active).
As for `COC(=O)c1sccc1NC(=O)CSc1ccccc1NS(=O)(=O)c1cc(Cl)ccc1Cl`, the figure is 0 (inactive); as for `CCOc1[nH]n(-c2ccc(Cl)cc2)c(=O)c1C=Nc1ccc(Cl)cc1`, 0 (inactive).
As for `Oc1[nH]c2ccccc2c1N=NC(=S)NCCc1ccccc1`, the figure is 0 (inactive); as for `COC(=O)c1ccccc1NC(=S)NC(NC(=O)c1ccco1)C(Cl)(Cl)Cl` (stereo unspecified), 0 (inactive); as for `Brc1ccccc1-c1nnc2sc(-c3ccc4c(c3)OCCO4)nn12`, -1 (active).
As for `Cc1c(Cl)cccc1NC(=S)/C(=C(\[O-])c1ccc(Cl)s1)[n+]1ccccc1`, the figure is 0 (inactive); as for `CCc1nc2cc(Cl)c(Cl)cc2[nH]1`, 1 (active).
Turning to `O=C(CNC(=S)NC(=O)c1cccs1)c1ccccc1`, the manual score was 1 (active).
For the molecule `O=c1c(-c2ccc(Cl)cc2)[n+]([O-])c2ccccc2n1O`, the manual score was 2 (inactive).
As for `Cc1ccc(NC(=O)CSC(N)=O)cc1Cl`, the figure is 1 (active); as for `CC(C)CCn1c(SCC#N)nc2c(sc3ccccc32)c1=O`, 0 (inactive).
To `C/C(=N\NC(=O)c1ccc(Cl)cc1)c1ccc(Br)s1` belongs 0.5 (inactive); to `Nc1c(C(O)(C(F)(F)F)C(F)(F)F)ccc2ccccc12`, 0 (inactive); to `CCCCN1C(=O)c2ccccc2C1C(=O)NC1CCCC1` (stereo unspecified), 0 (inactive).
In the case of `CCCN1C(=O)/C(=C/c2ccc(N3CCCC3)c(C)c2)NC1=S`, the manual score is 3 (inactive).
With `O=C(COc1ccc(Br)cc1Br)NC(=S)N1CCCc2ccccc21`, the manual score is 0 (inactive).
To `Cc1cccc(NC(=S)N/C(=N/S(=O)(=O)c2ccccc2)c2ccccc2)c1` belongs 1 (active).
As for `Oc1ccc2ccccc2c1N=Nc1ccccn1`, the figure is 0 (inactive); as for `N#C/C(=N\Nc1ccc(Cl)cc1)C(=O)c1ccccc1`, -1 (active); as for `FC(F)Oc1ccccc1NC(=S)Nc1cccc(Cl)c1Cl`, 1 (active).
As for `COC(=O)C1CCCN1C(=O)c1cccs1` (stereo unspecified), the figure is 0 (inactive); as for `O=C(CSc1nc(-c2ccccc2)cc(=O)[nH]1)N1CCc2ccccc21`, 0 (inactive); as for `Cc1ccc(C)c(NC(=S)NNC(=O)c2csc(C(C)C)c2)c1`, 1 (active).
As for `S=C(NCCc1ccccc1)Nc1ccc(Cl)cc1Cl`, the manual score was -0.5 (inactive).
To `CCCN(CCC)CC(O)Cn1cc(/C=C/C(=O)c2cccs2)c2ccccc21` (stereo unspecified) belongs 3 (inactive); to `O=C(CCS(=O)NCc1ccccc1)NCc1ccccc1` (stereo unspecified), 0 (inactive); to `O=C(COc1ccccc1)NC(=S)Nc1ccc2c3c(cccc13)CC2`, 0.5 (inactive).
As to `O=C(NC(=S)Nc1nc2c(s1)CCCC2)c1ccc(C(=O)c2ccccc2)cc1`, the manual score was 0 (inactive).
As for `Cn1sc(NC(=O)c2cccc(Cl)c2)nc1=O`, the figure is 0 (inactive).
Regarding `O=C(Oc1c(Cl)cc(Cl)c2cccnc12)c1ccco1`, the manual score was 1 (active).
On to `Cc1cc(C)c2[nH]c(=S)cc(C)c2c1`, for which the manual score is 1 (active).
As for `O=c1cc(Cn2ccnc2)c2cc3c(cc2o1)CCC3`, the figure is 0 (inactive); as for `COCCCN(C(=S)Nc1cccc(Cl)c1)C(C)c1ccncc1` (stereo unspecified), 0 (inactive).
As for `O=C(Cn1nc(Cc2ccncc2)c2ccccc2c1=O)N1CCN(C(=O)c2ccco2)CC1`, the figure is 0 (inactive); as for `O=c1c2ccccc2nc(-c2ccccc2)n1/N=C/c1ccc([N+](=O)[O-])cc1`, 0 (inactive).
To `O=C(Nc1ncc(Br)s1)C(Cc1ccccc1)n1cccc1` (stereo unspecified) belongs 1 (active); to `O=C(c1oc(=O)c2ccccc2c1-c1ccccc1)N1CCN(C2CCCCC2)CC1`, -1 (active); to `Cc1ccc(C)c(NC(=S)NNC(=O)c2csc3c2CCC(C)C3)c1` (stereo unspecified), 1 (active).
For `COC(=O)c1sc(NC(=S)NC(=O)c2ccccc2)nc1C`, the manual score was 1 (active).
For `CCOC(=O)C1(C(C)(C)CC)CC(CSc2nc3ccccc3[nH]2)OC1=O` (stereo unspecified), the manual score is -1 (active).
To `Cc1ccc(C)n1-c1ccc(-c2nnco2)cc1` belongs 0 (inactive).
In the case of `CC(=O)/C(=N\Nc1ccc(Cl)cc1Cl)Sc1cccc2cccnc12`, the manual score was 0 (inactive).
`COCCn1c(CN(Cc2ccccc2)Cc2ccccc2)nc2c1c(=O)n(C)c(=O)n2C`: the manual score was -1 (active).
Take `CCOC(=O)C1CCN(C(=O)CN(c2ccc(Cl)c(C(F)(F)F)c2)S(C)(=O)=O)CC1`: the manual score is 0 (inactive).
As for `CCn1c(=O)cc(OCC(=O)Nc2cccc(C)n2)c2ccccc21`, the figure is 0 (inactive); as for `O=C(O)c1oc2ccccc2c1CSc1ccccn1`, 0 (inactive); as for `Cc1cccc(-n2ncc3c(NCCc4ccc(S(N)(=O)=O)cc4)ncnc32)c1`, 0 (inactive).
On to `S=C(NN=C1CCCCCC1)Nc1ccc(Cl)cc1`, for which the manual score is 0.5 (inactive).
Consider `c1cc2c(cc1C1=Nn3c(nnc3C3CCCCC3)SC1)OCO2`, for which the manual score is 0 (inactive).
As for `CN(C)S(=O)(=O)c1cccc(NC(=O)COc2cccc(C#N)c2)c1`, the figure is 0 (inactive); as for `Cc1ccc(N2C(=S)N=C(Nc3ccccc3C)C23CCOC(C)(C)C3)cc1` (stereo unspecified), 1 (active).
`CCC1CCCCN1CCCn1c(=S)[nH]c2ccccc2c1=O` (stereo unspecified): the manual score was 0 (inactive).
Take `CC(C)OC(=O)CC12CN3CN(C1)CC(CC(=O)OC(C)C)(C3)C2=O`: the manual score was 0 (inactive).
As for `CCOC(=O)C1CCN(C(=O)N(C)C)CC1`, the figure is 0 (inactive); as for `COc1cc(NC(=O)C(=O)NNC(=O)C2CCCCC2)c(OC)cc1Cl`, 1 (active).
As for `S=C(NCc1ccc(Cl)cc1Cl)Nc1ccccc1`, the manual score is 1 (active).
To `Cc1c(N2C(=O)CS/C2=N\N=C\c2ccccc2O)c(=O)n(-c2ccccc2)n1C` belongs 0 (inactive).
As to `O=C(CSc1nc(CCC2CCCC2)nc2ccccc12)NCc1ccc2c(c1)OCO2`, the manual score was 1 (active).
Turning to `Nc1nnc(C(=O)c2ccccc2N)s1`, the manual score is 0 (inactive).
As to `COc1ccc(Nc2nc(-c3cccc([N+](=O)[O-])c3)nc3ccccc23)cc1`, the manual score was 0 (inactive).
As for `O=C(CCCc1nc(-c2ccc(Cl)cc2)no1)Nc1cccnc1`, the figure is 0 (inactive); as for `Cc1cc(NC(=O)COc2ccc(Cl)cc2Cl)n(-c2ccccc2)n1`, 1 (active).
